Measurements reported in PubChem BioAssay AID493029 (Johns Hopkins Ion Channel Center, 2011).
The whole screen tested about 1,000 compounds, of which about 140 (14%) were called active. No rule for the calls is given here. Not all results are given here.

assay: non-target flux effects, untransfected CHO, cell-based, thallium flux, counter-screen for KCNQ2 inhibitor project (AID 493029); conditions: parental CHO cells, at 10 µM; active compounds read low;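 as to activity change: 0% = vehicle negative controls with stimulus buffer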

Row | Structure (SMILES) | activity change
1 | CC(C)C(NC(=O)OCc1ccccc1)C(=O)OCC(=O)N1C(C)CCCC1C (stereo unspecified) | inactive
2 | O=C(Nc1ccccc1Cl)/C(Cl)=C(\Cl)S(=O)c1ccccc1 (stereo unspecified) | inactive
3 | CCOC(=O)N1CCC(N(CCOC)C(=O)Nc2ccc(C)c(C)c2)CC1 | -23.5% (active)
4 | O=C(OCC(=O)N(CCc1ccccc1)Cc1ccccc1)c1ccccc1[N+](=O)[O-] | inactive
5 | Fc1ccc2[nH]c3c(N4CCSCC4)ncnc3c2c1 | inactive
6 | COc1ccc(CN(C)C(C)C(=O)NC2CCCc3ccccc32)cc1 (stereo unspecified) | inactive
7 | Cc1ccccc1N1CCN(CC(=O)NCc2ccc(Cl)cc2)CC1 | inactive
8 | Cc1ccc(C2=Nc3c(ccc4ccccc34)C(c3ccncc3)=NN2)cc1 | inactive
9 | O=C(Nc1ccc(Cl)c(Cl)c1)N1CC=C(c2ccccc2)CC1 | inactive
10 | Cc1cccc(C(=O)OC(C)C(=O)NC2CCCc3ccccc32)c1O (stereo unspecified) | inactive
11 | CC(NC(=S)NNS(=O)(=O)c1ccc(C(C)(C)C)cc1)c1ccccc1 (stereo unspecified) | inactive
12 | Cc1ccc(C(C)C)cc1OCC(=O)Nc1ccccc1N1CCCC1 | inactive
13 | CCOC(=O)C(C)Sc1nc2ccccc2c(=O)n1CC1CCCCC1 (stereo unspecified) | -21% (active)
14 | CCc1ccc(-c2nn(-c3ccccc3)cc2CSC(=N)N)cc1 | -31% (active)
15 | COc1ccc(Cl)cc1NC(=O)CN(C)Cc1ccc(OC)c(OC)c1 | inactive
16 | CN(Cc1ccccc1F)C(=O)C(Cc1ccccc1)NC(=O)c1ccccc1 (stereo unspecified) | inactive

Row | Structure (SMILES) | activity change
17 | CC(C(=O)NCC1CCCCC1)N(C)Cc1cccc(Cl)c1 (stereo unspecified) | -35% (active)
18 | CC(C)[C@H](NC(=O)OCc1ccccc1)C(=O)OCc1ccccc1 | inactive
19 | Cc1ccc(C(=O)c2c(NC(=O)c3ccccc3)sc(C)c2C)cc1 | inactive
20 | CCc1ccccc1NC(=O)/C(=C/c1ccccc1)c1ccccc1 | inactive
21 | C=CCn1c(SCC(=O)/C(C#N)=C(\C)N)nc2sc(C)c(C)c2c1=O | inactive
22 | CSCc1cc(N(C)C)nc(SCc2ccc(Cl)cc2Cl)n1 | inactive
23 | Cc1ccccc1C(=O)Nc1ccccc1Sc1ccccc1 | inactive
24 | COc1cccc(COc2ccc(N(C)S(=O)(=O)c3ccccc3)cc2)c1 | inactive
25 | CCc1ccc2ncc(C(=O)c3ccccc3)c(N3CCOCC3)c2c1 | inactive
26 | CC(C)N(C(=O)CSc1nc(COc2ccccc2)nc2ccccc12)C(C)C | -42.5% (active)
27 | C=CS(=O)c1sc(Cl)c(N2CCOCC2)c1[N+](=O)[O-] (stereo unspecified) | -22.5% (active)
28 | Cc1nc2ccccc2c(-c2ccccc2)c1C(=O)c1ccccc1 | inactive
29 | CCc1ccc(-c2cc(C(=O)NCc3ccco3)c3ccccc3n2)s1 | inactive
30 | COC(=O)C1=C(C)N(C(C)c2ccccc2)C(=O)/C1=C\c1ccco1 (stereo unspecified) | inactive
31 | Cc1ccc(N2C(=O)C3C(c4ccccc4)(C2=O)C3(c2ccccc2)c2ccccc2)cc1 (stereo unspecified) | inactive
